Shiga inhibitor = A qHTS for Small Molecule Inhibitors of Shiga Toxin; inhibition, % at 38.7 µM; 290,000 tested, 9.2% active; Vero cells, Shiga toxin protein synthesis inhibition reporter; in the data active means inhibition mostly above about 28%, no sharp cut-off; inactive means mostly below about 43%; further: 0% is about no effect
Pf growth 48h = Primary qHTS for delayed death inhibitors of the malarial parasite plastid, 48 hour incubation. P. falciparum luciferase growth in erythrocytes, 48 h. Potency, µM (highest dose often 28.7 µM), for inactives: at the highest dose activity change, negative = inhibition, most hits filed as inhibitors. 310,000 tested, 5.9% active. AID 504832, 2011; further: potency means the concentration at half of the fitted maximal effect; on the % scale 0 is the no-effect control and ±100 the full control effect
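Read-out is firefly luciferase luminescence from an integrated reporter in P. falciparum, so falling signal marks reduced parasite growth. Infected erythrocytes were at 2% hematocrit and 0.1% parasitemia (final) in Albumax-supplemented RPMI 1640.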
HCMV inh = qHTS Assay for inhibitors of the human cytomegalovirus (HCMV). 410,000 tested, 4.5% active. AID 1259415, 2018. HFF cells, HCMV-luciferase reporter, 72 h; active compounds read low. activity change, negative = inhibition, % at 57.5 µM; in the data active means activity change below about -60%; inconclusive means no clear call, values can overlap the other calls; inactive means above about -39%; further: on the % scale 0 is the no-effect control and ±100 the full control effect
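Steps: HFFs plated, 16 h 37C; compounds added; HCMV-luciferase added to MOI 1 PFU/cell; 72 h 37C; OneGlo reagent, 5 min room temperature; luminescence read, normalized to controls.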
Cycloheximide cs = Cycloheximide Counterscreen for Small Molecule Inhibitors of Shiga Toxin; cell reporter, cycloheximide protein synthesis inhibition counterscreen; max response, %; 300,000 tested, 12% active; in the data active means max response mostly above about 13%, no sharp cut-off; inactive means mostly below about 14%; further: read at 38.3 µM for the half of the compounds with a filed dose; 0% is about no effect
Pf growth 96h = Primary qHTS for delayed death inhibitors of the malarial parasite plastid, 96 hour incubation | P. falciparum luciferase reporter growth, 96 h | Potency, µM (series often up to 28.7 µM), inactives show top-dose activity change, negative = inhibition, hits mostly inhibitors | 320,000 tested, 6.9% active | AID 504834, 2011; further: potency means the concentration at half of the fitted maximal effect; on the % scale 0 is the no-effect control and ±100 the full control effect
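P. falciparum expressing integrated firefly luciferase grown in erythrocytes (2% hematocrit, 0.05% parasitemia final) with compounds for 96 hours at 37 C, 5% CO2. Growth inhibition read as loss of luminescence after adding luciferase detection reagent.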
HCV inhibitor = qHTS Assay for Inhibitors of Hepatitis C Virus (HCV); Huh7.5.1 HCVcc-Cre infection, luciferase reporter, 44 h; Potency, µM (series often up to 41.8 µM), for inactives: at the highest dose activity change, negative = inhibition, usual class: inhibitors; 340,000 tested, 3.4% active; AID 651820, 2012; further: potency means the concentration at half of the fitted maximal effect; on the % scale 0 is the no-effect control and ±100 the full control effect
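After 44 h co-culture of compound, cells and HCVcc-Cre (~0.5 moi), substrate is added for 15 min at room temperature and luciferase measured over 15 sec. Cells were seeded at 1,000/well and pre-cultured 4 h.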
* marks the source's active call; other numbers are inactive results; i = inactive; ? = inconclusive; . = not tested or not shown; ! = not active in a repeat; [ ] = another dose, or the depositor's remark. Compounds with a hit are over-represented: about 21% of the library has one in this group of screens. Unless noted, the call rests on the fitted dose curve; in most records, active means well fitted inhibition curve with a large enough effect; inconclusive means small, poorly fitted or top-dose-only effect, or another doubt; inactive means no such curve, though single readings can be large or run the other way.

SMILES | Shiga inhibitor | Pf growth 48h | HCMV inh | Cycloheximide cs | Pf growth 96h | HCV inhibitor
C[C@@H]1CN([C@@H](C)CO)C(=O)c2cc(NC(=O)CCC(F)(F)F)ccc2O[C@H]1CN(C)S(=O)(=O)c1ccc(Cl)cc1 | . | . | -37.3 | . | . | 6.8%
CC1CN(S(=O)(=O)c2ccc(C(=O)Nc3ccccc3F)cc2)CC(C)O1 (stereo not given) | . | . | ? | . | . | -27.8%
Nc1nc(NCC2CCCO2)nc(Nc2ccc(Cl)cc2)c1[N+](=O)[O-] (stereo not given) | 16.6 | ? | -68.7* | -3.7 | ? | -9.9%
Cc1cccc(NC(=O)c2ccccn2)c1C | 77.2* | 81.7% | 25.1 | 32.3* | 120.9% | 5.6%
Cc1ccc(-c2noc(-c3ccoc3C)n2)cc1 | 83.3* | 156.2% | 97.3 | 49.4* | 16.3% | 12.5%
CC(=O)N1c2c(cc(Br)cc2S(=O)(=O)Nc2ccc(OC(F)(F)F)cc2)CC1C (stereo not given) | . | . | -82.3* | . | . | .
COc1cc(OC)cc(C(=O)N2CCN(Cc3ccc4c(c3)OCO4)CC2)c1 | -20.9 | ? | 10.8 | -0.8 | 186.6% | -0.8%
Cc1ccc(-c2n[nH]c(=S)n2-c2ccccc2)cc1 | -3.9 | -1.5% | 25.0 | -1.4 | 16.1% | 0.0%
Cc1ccc(-n2ncc3c2CC(C)(C)CC3NC(=O)CCn2cncn2)cc1 (stereo not given) | -13.0 | -6.1% | 0.8 | -1.1 | 10.4µM* | 10.7%
C/C(=N\NC(=O)c1cccc(S(=O)(=O)N2CCOCC2)c1)c1cc2ccccc2o1 | -7.1 | -15.9% | -18.7 | -5.0 | 7.5% | -26.4%
CCN(CC)S(=O)(=O)c1ccc2oc(SCC(=O)Nc3cc(C)on3)nc2c1 | . | ? | ? | . | 2.08µM* | 6.31µM*
COc1ccc(Nc2ncnc3ccc([N+](=O)[O-])cc23)c(OC)c1 | -2.2 | ? | ? | 1.2 | ? | ?
CC(NC(=O)C1CCCN(C(=O)c2ccc(Cl)cc2)C1)c1cccc(C(F)(F)F)c1 (stereo not given) | . | 13.1µM* | 3.7 | . | ? | ?
COc1ccccc1NC(=O)N(C)C[C@H]1OCc2cn(nn2)CCCC(=O)N([C@H](C)CO)C[C@@H]1C | . | . | -6.2 | . | . | .
COc1cc2c(cc1NC(=O)C(C)N1CCN(S(=O)(=O)c3ccc(C)c(C)c3)CC1)oc1ccccc12 (stereo not given) | -9.8 | . | 10.6 | -1.1 | 3.29µM* | 9.1%
CN(C)C(=S)N=Nc1[nH]c2ccccc2c1O | 65.9* | ? | -32.9 | 39.4* | ? | ?
CCOc1cc2[nH]c(=O)n(Cc3ccc(C(=O)NCCCN4CCC(C)CC4)cc3)c(=O)c2cc1OCC | -10.1 | ? | -64.4* | -2.4 | -8.9% | ?
CCCCN(C(=O)CCCSc1nc2ccccc2[nH]1)c1c(N)n(Cc2ccccc2)c(=O)[nH]c1=O | -8.5 | ? | 14.5 | -1.7 | ? | -12.9%
CCCN(CCC)C(=O)CCSCCC(=O)N(CCC)CCC | -2.4 | 14.1% | -102.4* | -1.1 | -8.3% | 2.6%
CCCCNC(=O)CSc1nc(-c2ccc(OC)cc2)cc(C(F)(F)F)n1 | . | . | -9.9 | . | . | .
Cc1nc2ccccc2nc(=O)c1NNc1ccccc1 | 23.4* | 87.1% | 18.1 | 20.2* | 6.75µM*! | ?
CCC(C)N1C(=O)/C(=C/c2c(NCCCOC(C)C)nc3c(C)cccn3c2=O)SC1=S (stereo not given) | 9.8 | 1.17µM* | -27.7 | -3.2 | ? | ?
COc1ccc(N2CCN(C(=O)NCc3ccc(OC)c(OC)c3)CC2)cc1 | 2.2 | 21.0% | -67.7* | 1.6 | -4.2% | 7.4%
COC(=O)c1ccccc1C(=O)N1CCCC(C(=O)c2ccc(OC)c(OC)c2)C1 (stereo not given) | -2.2 | -14.7% | 6.4 | 1.2 | -3.2% | 0.7%
COc1ccc(CCNC(=O)c2ccc(Cn3c(=O)c4ccccc4n(Cc4ccc(C)cc4)c3=O)cc2)cc1OC | . | . | 11.3 | . | . | .
SMILES | Shiga inhibitor | Pf growth 48h | HCMV inh | Cycloheximide cs | Pf growth 96h | HCV inhibitor
CCOc1ccc(-c2nc(Cn3c(=O)cc(C)c4c(C)nn(-c5ccc(C)cc5)c43)c(C)o2)cc1 | . | . | 26.8 | . | . | .
COCCNC(=O)c1cccc2c1C(=O)c1ccc(N3CCOCC3)cc1S2(=O)=O | . | . | -102.4* | . | . | 0.0%
OCCC1CN(Cc2cccn2-c2cccnc2)CCN1Cc1ccccc1 (stereo not given) | -0.2 | -9.3% | -35.7 | -1.7 | ? | 15.4%
CCOC(=O)c1ccccc1NC(=O)N1CCN(Cc2cc(=O)n3nc(-c4ccccc4)sc3n2)CC1 | . | . | 5.5 | . | . | .
O=C(CSc1ncccn1)NCc1cccc(Cl)c1 | 95.0* | 75.6% | 16.2 | 42.0* | 285.5% | 7.2%
Cc1nc2cc(NC(=O)CCS(=O)(=O)c3ccccc3)ccc2s1 | 58.0* | 201.0% | 46.2 | 37.2* | 139.5% | ?
COc1cccc(NC(=O)c2sc3nc(N4CCOCC4)c4c(c3c2N)CCCC4)c1 | 29.7* | -12.0% | 14.3 | 24.9* | ? | -23.7%
CCCC1Cc2c(sc3nc(SC)nc(N)c23)CO1 (stereo not given) | -4.3 | -13.0% | -9.9 | 15.6 | 112.1% | -26.0%
O=[N+]([O-])c1ccc(-c2ccc(S(=O)(=O)NCCN3CCCC3)cc2)cc1 | -12.6 | ? | -71.4* | -2.4 | 0.6% | 10µM*
COc1ccc(-c2noc(-c3ccc(NCCc4ccccc4)c([N+](=O)[O-])c3)n2)cc1 | . | . | -0.5 | . | . | .
O=C(NCc1ccccc1C(F)(F)F)c1cccc2c1C(=O)c1ccc(N3CCC(N4CCCCC4)CC3)cc1S2(=O)=O | . | . | -99.8* | . | . | .
O=C(Nc1ccccc1Cl)c1csc(-c2cccnc2)n1 | 40.6* | 173.9% | 64.4 | 29.2* | 118.6% | ?
COc1ccc(NC(=O)N(C)C[C@@H]2OCc3cnnn3CCCC(=O)N([C@@H](C)CO)C[C@@H]2C)cc1 | . | . | -24.4 | . | . | .
O=C(N/N=C/c1ccccn1)c1ccc([N+](=O)[O-])cc1Cl | . | -12.8% | 38.0 | 27.9* | -84.8% | -1.7%
CCC(C(=O)Nc1c(C)cc(C)cc1C)n1c(=O)c(-c2ccccc2NC(C)=O)nc2ccccc21 (stereo not given) | . | . | -2.2 | . | . | .
C/C=C/C1=CC(=O)C[C@H](c2ccc(Cl)cc2)C1 | . | 27.8% | 16.8 | . | 49.0% | -1.6%
